This assay concerns NCI-H1944. In words: normalised cell viability (NPI; 0 = phenylarsine oxide control, 1 = DMSO control) (fraction of DMSO control); NCI-H1944 is a non-small cell lung cancer line; higher = more viable cells (less compound toxicity). As to conditions: 6 days.
Setting [1] is: glucocorticoid arm: hydrocortisone 2.75 uM co-treatment, compound 1 µM.
[2] abbreviates: glucocorticoid arm: hydrocortisone 2.75 uM co-treatment, compound 5 µM.
Setting [3] is: glucocorticoid arm: hydrocortisone 2.75 uM pre-treated 2 days and continued, compound 1 µM.
Setting [4] is: glucocorticoid arm: hydrocortisone 2.75 uM pre-treated 2 days and continued, compound 5 µM.
Setting [5] is: glucocorticoid arm: vehicle, compound 1 µM.
Where [6] appears, read: glucocorticoid arm: vehicle, compound 5 µM.

The values below come from the supplement of paper PMC8285479.

Where a name gives a salt, the structure may show the parent alone. ± gives the standard deviation of the averaged measurements. Whole data set: some 1,900 compounds, median “normalised cell viability (NPI; 0 = phenylarsine oxide control, 1 = DMSO control)” near 1, cut for the lowest 2% near 0.039. The sample holds the lowest values, similar compounds and a random draw of the others, so the mix is not that of the screen.
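Note: CTB read-out in 384-well plates, triplicate wells, NPI normalised per plate against 1 µM phenylarsine oxide (0) and 0.1% DMSO (1) controls.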

For `N=C(N)NC(=O)c1nc(Cl)c(N)nc1N` [Amiloride hydrochloride], the normalised cell viability runs as follows: under setting [1], 0.9737 ± 0.006; under setting [2], 0.966 ± 0.023; under setting [3], 0.991 ± 0.0052; under setting [4], 0.992 ± 0.025; under setting [5], 0.9947 ± 0.0084; under setting [6], 1.003 ± 0.0064.
Take `N/C(=N\C(=O)c1nc(Cl)c(N)nc1N)NCc1ccc(Cl)c(Cl)c1` [3',4'-Dichlorobenzamil hydrochloride]: the normalised cell viability was determined as 0.99 ± 0.0089 under setting [1]; 0.0646 ± 0.03 under setting [2]; 0.998 ± 0.013 under setting [3]; 0.862 ± 0.014 under setting [4]; 0.98667 ± 0.00058 under setting [5]; 0.0118 ± 0.0064 under setting [6].
Consider `CCCCCCCCCCCCCCCCCC(=O)NCC(COP(=O)([O-])OCC[N+](C)(C)C)OCC` (racemic) [rac-2-Ethoxy-3-octadecanamido-1-propylphosphocholine], for which the normalised cell viability under setting [1] stood at 1.017 ± 0.0058; the normalised cell viability under setting [2] came to 1.04 ± 0.011; the normalised cell viability under setting [3] is 1.01 ± 0.011; the normalised cell viability under setting [4] is 1.04 ± 0.021; the normalised cell viability under setting [5] was 0.9997 ± 0.0091; the normalised cell viability under setting [6] came out at 1.002 ± 0.0067.
Turning to `CCCCOc1cc(CC2CNC(=O)N2)ccc1OC` (stereo not given), the normalised cell viability runs as follows: under setting [1], 1.01 ± 0.01; under setting [2], 1.01 ± 0.021; under setting [3], 1.01 ± 0.011; under setting [4], 1.01 ± 0.021; under setting [5], 1.013 ± 0.0058; under setting [6], 1.013 ± 0.0058.
In the case of `COC(=O)C[C@](O)(CCCC(C)(C)O)C(=O)O[C@@H]1C(OC)=C[C@]23CCCN2CCc2cc4c(cc2[C@H]13)OCO4` [Omacetaxine mepesuccinate], the normalised cell viability is 0.00277 ± 0.001 under setting [1]; 1.08 ± 0.026 under setting [2]; 0.0391 ± 0.002 under setting [3]; 1.03 ± 0.021 under setting [4]; 0.00151 ± 0.00092 under setting [5]; 1.017 ± 0.0058 under setting [6].
As for `O=c1[nH]c2cc(Cl)c(Cl)cc2[nH]c1=O` [6,7-Dichloroquinoxaline-2,3-dione], the normalised cell viability was determined as 1.01 ± 0.011 under setting [1]; 1.04 ± 0.011 under setting [2]; 1.003 ± 0.0061 under setting [3]; 1.04 ± 0.021 under setting [4]; 0.989 ± 0.007 under setting [5]; 1.002 ± 0.0068 under setting [6].
Consider `NC(=O)c1cc[n+](CC2=C(C(=O)O)N3C(=O)[C@@H](NC(=O)C(c4ccccc4)S(=O)(=O)[O-])[C@H]3SC2)cc1` (stereo not given in full) [Cefsulodin sodium salt hydrate], for which the normalised cell viability stood at 1.01 under setting [1]; 1.013 ± 0.0058 under setting [2]; 1.02 under setting [3]; 1.01 ± 0.014 under setting [4]; 0.997 ± 0.013 under setting [5]; 0.9997 ± 0.0096 under setting [6].
For `CCc1cnn2c(NCc3ccc[n+]([O-])c3)cc(N3CCCC[C@H]3CCO)nc12`, the normalised cell viability runs as follows: under setting [1], 0.0547 ± 0.0038; under setting [2], 0.0409 ± 0.0039; under setting [3], 0.144 ± 0.004; under setting [4], 0.153 ± 0.0068; under setting [5], 0.0139 ± 0.0022; under setting [6], 0.00878 ± 0.0013.
Turning to `Oc1cc2c(cc1O)C(c1ccccc1)CNCC2` (racemic), the normalised cell viability runs as follows: under setting [1], 0.987 ± 0.014; under setting [2], 0.982 ± 0.013; under setting [3], 0.982 ± 0.023; under setting [4], 0.972 ± 0.011; under setting [5], 0.992 ± 0.0044; under setting [6], 0.9913 ± 0.0021.
Turning to `OC(CN1CCC(Cc2ccc(F)cc2)CC1)c1ccc(Cl)cc1` (stereo not given) [Eliprodil], the normalised cell viability was 0.9487 ± 0.0064 under setting [1]; 0.9277 ± 0.0051 under setting [2]; 0.9827 ± 0.0091 under setting [3]; 0.971 ± 0.0076 under setting [4]; 0.9973 ± 0.0046 under setting [5]; 0.9967 ± 0.0058 under setting [6].
With `CC(=O)Nc1ccc(C(=O)Nc2ccccc2N)cc1`, the normalised cell viability by setting is: under setting [1], 1.02 ± 0.011; under setting [2], 1.063 ± 0.0058; under setting [3], 1.033 ± 0.0058; under setting [4], 1.06 ± 0.011; under setting [5], 0.9833 ± 0.0057; under setting [6], 0.906 ± 0.052.
For the molecule `Cc1ccc(NC(=O)c2ccc(CN3CCN(C)CC3)cc2)cc1Nc1nccc(-c2cccnc2)n1` [Imatinib (Gleevec)], the normalised cell viability under setting [1] worked out at 1.05 ± 0.017; the normalised cell viability under setting [2] was 1.14 ± 0.015; the normalised cell viability under setting [3] worked out at 1.037 ± 0.0058; the normalised cell viability under setting [4] worked out at 1.1 ± 0.01; the normalised cell viability under setting [5] amounted to 1.01 ± 0.015; the normalised cell viability under setting [6] turned out to be 1.033 ± 0.0058.
Consider `Cc1cc(NC(=O)c2cccc(NC(=O)/C=C/CN(C)C)c2)ccc1Nc1nccc(-c2cccnc2)n1`, for which the normalised cell viability is, setting by setting: under setting [1], 0.989 ± 0.016; under setting [2], 0.943 ± 0.017; under setting [3], 1.007 ± 0.0058; under setting [4], 0.917 ± 0.026; under setting [5], 0.959 ± 0.011; under setting [6], 0.702 ± 0.033.
As for `Nc1ccccc1NC(=O)c1ccc(CNC(=O)OCc2cccnc2)cc1` [Entinostat (MS-275)], the normalised cell viability under setting [1] worked out at 1.05 ± 0.015; the normalised cell viability under setting [2] was found to be 0.184 ± 0.004; the normalised cell viability under setting [3] turned out to be 1.023 ± 0.0058; the normalised cell viability under setting [4] worked out at 0.302 ± 0.018; the normalised cell viability under setting [5] is 0.866 ± 0.026; the normalised cell viability under setting [6] stood at 0.02 ± 0.0035.
In the case of `Cc1ccc(NC(=O)c2ccc(CN3CCN(C)CC3)cc2)cc1Nc1nccc(-c2cccnc2)n1` [Imatinib Mesylate], the normalised cell viability under setting [1] is 1.05 ± 0.015; the normalised cell viability under setting [2] came out at 1.14 ± 0.021; the normalised cell viability under setting [3] came out at 1.05 ± 0.015; the normalised cell viability under setting [4] turned out to be 1.1 ± 0.032; the normalised cell viability under setting [5] was 1.01 ± 0.01; the normalised cell viability under setting [6] was 1.03 ± 0.011.
With `CC(=O)Nc1ccc(C(=O)Nc2ccccc2N)cc1` [CI994 (Tacedinaline)], the normalised cell viability runs as follows: under setting [1], 0.9813 ± 0.0093; under setting [2], 1.03 ± 0.029; under setting [3], 0.999 ± 0.012; under setting [4], 1.02 ± 0.02; under setting [5], 0.9707 ± 0.0072; under setting [6], 0.9157 ± 0.008.
With `Nc1ccccc1NC(=O)c1ccc(CNc2nccc(-c3cccnc3)n2)cc1` [Mocetinostat (MGCD0103)], the normalised cell viability was 1.033 ± 0.0058 under setting [1]; 0.00494 ± 0.0024 under setting [2]; 1.02 ± 0.02 under setting [3]; 0.0153 ± 0.0051 under setting [4]; 0.585 ± 0.02 under setting [5]; 0.00194 ± 0.00024 under setting [6].
For the molecule `Cc1ccc(NC(=O)c2ccc(CN3CCN(C)CC3)cc2)cc1Nc1nccc(-c2cccnc2)n1`, the normalised cell viability is, setting by setting: under setting [1], 1.043 ± 0.0058; under setting [2], 1.1 ± 0.032; under setting [3], 1.04 ± 0.011; under setting [4], 1.05 ± 0.01; under setting [5], 0.9957 ± 0.004; under setting [6], 1 ± 0.014.
Consider `Nc1ccccc1NC(=O)c1ccc(CNC(=O)OCc2cccnc2)cc1` [Entinostat], for which the normalised cell viability by setting is: under setting [1], 0.925 ± 0.019; under setting [2], 0.0313 ± 0.0074; under setting [3], 0.962 ± 0.013; under setting [4], 0.0766 ± 0.011; under setting [5], 0.348 ± 0.03; under setting [6], 0.00136 ± 0.00059.
Turning to `COc1ccc(C(=O)NCc2cccnc2)cc1C(=O)NCc1cccnc1` [Picotamide], the normalised cell viability reads like this: under setting [1], 0.989 ± 0.017; under setting [2], 0.992 ± 0.004; under setting [3], 0.867 ± 0.26; under setting [4], 1 ± 0.016; under setting [5], 1.007 ± 0.0058; under setting [6], 1.003 ± 0.0064.
`COc1cc2c(cc1OC)[C@@H](c1ccccc1)CN(C)CC2`: the normalised cell viability was 0.9913 ± 0.006 under setting [1]; 1.023 ± 0.0058 under setting [2]; 1.02 ± 0.011 under setting [3]; 1.01 ± 0.019 under setting [4]; 0.9883 ± 0.0015 under setting [5]; 0.9863 ± 0.0055 under setting [6].
As for `Nc1nc(N)c(N=O)c(OCC2CCCCC2)n1`, the normalised cell viability came to 1.02 ± 0.011 under setting [1]; 1.05 ± 0.017 under setting [2]; 1.037 ± 0.0058 under setting [3]; 1.023 ± 0.0058 under setting [4]; 1 under setting [5]; 0.978 ± 0.019 under setting [6].
Take `Clc1ccc(C2(c3ccc(-c4cn[nH]c4)cc3)CCNCC2)cc1`: the normalised cell viability is, setting by setting: under setting [1], 0.968 ± 0.012; under setting [2], 0.9977 ± 0.0021; under setting [3], 0.975 ± 0.011; under setting [4], 1.006 ± 0.0075; under setting [5], 0.9947 ± 0.0051; under setting [6], 0.939 ± 0.015.
In the case of `CC(C)NCC(O)c1ccc(O)c(O)c1` (racemic) [(±)-Isoproterenol hydrochloride], the normalised cell viability by setting is: under setting [1], 1.01 ± 0.011; under setting [2], 1.03 ± 0.042; under setting [3], 1.01; under setting [4], 1.04 ± 0.064; under setting [5], 0.99967 ± 0.00058; under setting [6], 1.02 ± 0.021.
Take `N[C@@H](CCCC(=O)O)C(=O)O` [L-2-aminoadipic acid]: the normalised cell viability reads like this: under setting [1], 0.9947 ± 0.0055; under setting [2], 0.991 ± 0.015; under setting [3], 0.997 ± 0.013; under setting [4], 0.97 ± 0.018; under setting [5], 0.979 ± 0.014; under setting [6], 0.9823 ± 0.0067.
